PubChem BioAssay (NCI)
About 83,000 compounds went through this panel and 20% of them were active in at least one assay; those are over-represented in the sample as a whole.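 Each cell line was grown in a 96-well plate and treated with one concentration of compound for 48 hours. Values below 10 were considered active.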 Activity calls are given as the source filed them.

test system: MDA-MB-468 breast; assay: NCI-60 one-dose screen, 48 h (100 = growth as untreated, 0 = no growth, -100 = all killed); details: 10 µM unless noted

Row | SMILES | growth
1 | Cc1nn(-c2ccc(Cl)cc2)c(C)c1N=Nc1ccc2oc(=O)ccc2c1 | 98.5% (inactive)
2 | COc1ccc(-n2cnc3cc(C(=O)N4CCCCC4)ccc32)cc1 | 103% (inactive)
3 | Cc1[nH]n(C(=O)c2ccncc2)c(=O)c1N=Nc1ccc(O)c(C(=O)O)c1 | 105% (inactive)
4 | CC1(C)[C@@H](O)CC[C@]2(C)[C@H]3CC[C@@H]4[C@H]5[C@H](C(=O)/C=C\c6ccncc6)CC[C@]5(O)CC[C@@]4(C)[C@]3(C)CC[C@@H]12 | 17.5% (inactive)
5 | COc1ccc(-c2nc(SCC(C)C)nc(N/N=C\c3cccc([N+](=O)[O-])c3)c2C#N)cc1 | 58.1% (inactive)
6 | COc1cc([C@@H](CCO)C[C@H](C)c2ccc3ccccc3c2)cc(OC)c1OC | 17.2% (inactive)
7 | COc1ccc(-c2n[nH]nc2-c2cc(OC)c3c(c2)OCO3)cc1 | 38.6% (inactive)
8 | CCOC(=O)CC1CSC(N/N=C/c2ccc(O)cc2)=N1 (stereo not given) | 108% (inactive)
9 | OCC1OC(n2ccc3c(NO)ncnc32)C(O)C1O (stereo not given) | -88.8% (active)
10 | CCN1CCN(C(=O)[C@]23CCC(C)(C)C[C@@H]2C2=CC[C@@H]4[C@@]5(C)C/C(=C/c6ccncc6)C(=O)C(C)(C)[C@@H]5CC[C@@]4(C)[C@]2(C)CC3)CC1 | -49.8% (active)
11 | COc1cc(/C=C/C(=O)c2ccc(N3CCN(C)CC3)cc2)ccc1F | 35% (inactive)
12 | CCN(CC)CC(O)c1cc(-c2ccc(Cl)cc2)nc2c(C)c(Cl)ccc12 (stereo not given) | -88.6% (active)
13 | Cc1ccc(NCCN2CCCCC2)c2c(=O)c3ccccc3sc12 | 11.1% (inactive)
14 | O=S(=O)(Nc1ccc2c(c1)OC(F)(F)O2)c1ccc(-c2cnc(C3CC3)o2)cc1 | 15.3% (inactive)
15 | Cc1ccc(-c2cc3nc(C(Cl)Cl)nc(-c4ccco4)n3n2)cc1 | -41.3% (active)
